Screens deposited in PubChem BioAssay by several laboratories.
Most compounds without a hit are left out; they make up all but 3.4% or so of the library.
ADAM10 inh = human ADAM10 inhibitors, primary screen, biochemical, QFRET, HTS. AID 720582, 2013. recombinant ADAM10, EDANS/DABCYL FRET peptide cleavage, 3 h. hit rate 0.62% among 370,000. Disintegrin and metalloproteinase domain-containing protein 10 (Homo sapiens), O14672. inhibition, % at 7 µM;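 active means inhibition above a per-campaign cutoff equal to the mean of compounds falling between control-based bounds plus 3 SD, cut at about 20% in these data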;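 further: 0% = DMSO wells while the 100% control is not disclosed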
KLK7 zymogen act = proKLK7 zymogen activators, primary screen, biochemical, fluorescence intensity; activation, % at 7 µM; hit rate 0.9% among 370,000; purified proKLK7, EDANS-DABCYL substrate fluorescence; 100% is mature enzyme control, 0% vehicle; AID 652039, 2013; Kallikrein-7 (Homo sapiens), P49862;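 active means activation above the mean of all tested compounds plus 3 SD, computed per campaign excluding outliers beyond control limits, cut at about 13% in these data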
NRP1-CendR mod = modulators of CendR peptide binding to NRP-1, primary screen, biochemical, fluorescence polarization, uHTS; Neuropilin-1 (Homo sapiens), O14786; FAM-RPARPAR peptide binding to NRP-1; inhibition, % at 25 µM; hit rate 0.85% among 360,000;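 active means inhibition or corrected inhibition above about 18%, plus a signal ratio from 0.5 to 1.5, limit read from the data, passing the limit was not always enough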
Target sequence (O14786 whole entry, looked up): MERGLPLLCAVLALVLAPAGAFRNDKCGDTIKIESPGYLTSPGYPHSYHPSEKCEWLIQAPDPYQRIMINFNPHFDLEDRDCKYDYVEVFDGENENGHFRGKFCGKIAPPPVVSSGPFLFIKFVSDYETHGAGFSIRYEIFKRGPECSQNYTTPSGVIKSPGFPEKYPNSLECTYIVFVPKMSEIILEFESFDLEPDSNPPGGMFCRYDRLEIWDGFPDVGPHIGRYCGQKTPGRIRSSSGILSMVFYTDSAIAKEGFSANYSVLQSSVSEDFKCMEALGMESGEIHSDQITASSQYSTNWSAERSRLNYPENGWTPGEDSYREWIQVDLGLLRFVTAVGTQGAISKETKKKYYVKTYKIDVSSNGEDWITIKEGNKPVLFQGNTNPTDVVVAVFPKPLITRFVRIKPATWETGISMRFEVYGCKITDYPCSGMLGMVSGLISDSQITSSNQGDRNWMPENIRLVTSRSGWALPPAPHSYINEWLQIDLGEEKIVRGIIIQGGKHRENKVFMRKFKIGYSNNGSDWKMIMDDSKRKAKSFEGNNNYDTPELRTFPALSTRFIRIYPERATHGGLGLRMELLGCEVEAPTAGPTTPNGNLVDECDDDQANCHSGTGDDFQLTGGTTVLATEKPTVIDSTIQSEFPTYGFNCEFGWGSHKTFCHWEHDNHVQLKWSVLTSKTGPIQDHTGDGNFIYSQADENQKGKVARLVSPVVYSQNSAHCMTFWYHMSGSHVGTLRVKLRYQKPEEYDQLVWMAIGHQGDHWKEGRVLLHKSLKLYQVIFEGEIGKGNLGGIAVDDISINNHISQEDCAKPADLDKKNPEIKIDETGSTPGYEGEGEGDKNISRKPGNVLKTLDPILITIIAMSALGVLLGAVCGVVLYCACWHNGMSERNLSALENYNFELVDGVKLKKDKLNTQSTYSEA
HGIII-sPLA2 inh = human group III sPLA2 inhibitors, primary screen, biochemical, QFRET, BODIPY PC-A2 liposome substrate; Group 3 secretory phospholipase A2 (Homo sapiens), Q9NZ20; inhibition, % at 12.2 µM; AID 743126, 2013; hit rate 0.56% among 370,000; QFRET BODIPY PC-A2 liposome hydrolysis, fluorescence;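 active means inhibition above mean plus 3 SD of compounds lying within the high and low control bounds, cut at about 19% in these data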;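 further: 0% = median of test compound wells and 100% = no enzyme DMSO wells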
ADAM17 inh = ADAM17 inhibitors, primary screen, biochemical, QFRET; Disintegrin and metalloproteinase domain-containing protein 17 (Homo sapiens), P78536; recombinant ADAM17, EDANS/DABCYL FRET peptide cleavage; inhibition, % at 6.95 µM; hit rate 0.83% among 370,000; AID 720648, 2013;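 active means inhibition above the mean of compounds lying between control limits plus 3 SD, set per campaign, cut at about 8.5% in these data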;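 further: 0% = DMSO-only wells as the low control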
* = called active by the depositor; i = inactive; · = not tested or not shown.

SMILES | ADAM10 inh | KLK7 zymogen act | NRP1-CendR mod | HGIII-sPLA2 inh | ADAM17 inh
Cc1ccc(-n2ccnc2SCC(=O)O)c(C)c1 | -3 | 0 | 31* | -1 | -4
COCc1ccccc1Cn1cnc2c1c(=O)n(C)c(=O)n2C | -3 | 1 | 35* | 2 | 0
CCOC(=O)Cc1c(C)c2c(C)[nH]nc2oc1=O | -42 | 0 | 43* | 10 | -6
Cc1cc(=O)n2c(ccc3ccccc32)c1C#N | -4 | 0 | -22 | 3 | -1
CCOc1ccc(CCNC(=O)Cc2ccccc2)cc1OCC | -4 | · | · | -6 | -4
CCCCOc1ccc(C(=O)NNC(=S)NC(=O)CC)cc1 | · | · | -12 | · | ·
CC(C)(C)NC(=O)C(c1ccco1)N(C(=O)Cn1nnc(-c2ccc(F)cc2)n1)c1cccc(F)c1 (stereo unspecified) | 1 | 0 | 0 | 2 | -2
CCCn1nnnc1SCC(=O)N1C(C)CCCC1C (stereo unspecified) | 5 | 0 | 22* | 4 | 1
COC(=O)c1ccc(C)c(NC(=O)COC(=O)C2CC3CCCC(C2)C3=O)c1 (stereo unspecified) | -5 | 0 | 5 | 4 | -2
Fc1ccccc1-c1ccc(/C=N/Nc2nc3ccccc3[nH]2)o1 | -15 | -1 | -17 | 30* | 1
O=C(Cn1cnc2c(NCc3ccccc3)ncnc21)N1CCN(c2ccccn2)CC1 | -23 | 0 | -6 | -4 | -8
O=c1c2cccc3c2c(nn1CN1CCOCC1)-c1ccccc1-3 | · | · | -1 | · | ·
NC(=O)C1CCN(c2nc(-c3ccc4occc(=O)c4c3)cs2)CC1 | 0 | 0 | 25* | 3 | 0
C#CCOCCOCCOCCNc1nc(N2CCN(C(=O)CCCCCCCCCCNC(=O)[C@H](CCCCN)n3cc(C[C@@H](C)CC)nn3)CC2)nc(N2CCN(C(=O)CCCCCCCCCCNC(=O)[C@H](CCCN=C(N)N)n3cc(C[C@@H](C)CC)nn3)CC2)n1 | · | · | 40* | · | ·
Cc1ccccc1NC(=O)[C@@H]1CCCN1S(=O)(=O)c1cccc2cccnc12 | 2 | · | · | 6 | -3
O=C1CN(C(=O)c2ccc(Cl)c([N+](=O)[O-])c2)c2ccccc2N1 | 4 | -1 | 4 | 15 | -4
Cc1cccc(C2C3=C(Nc4[nH]n(-c5ccccc5)c(=O)c42)c2ccccc2C3=O)c1 (stereo unspecified) | 16 | 0 | 15 | -16 | 9.8*
COc1ccc(NC(=O)c2cccc(-c3ccc(O)cc3)c2)cn1 | 1 | 1 | 41* | -45 | 2
CC1(C)CC2CC(C)(CN2S(=O)(=O)c2ccc(C(=O)Nc3cccc(S(=O)(=O)N4CCOCC4)c3)cc2)C1 (stereo unspecified) | 26* | -1 | -22 | -38 | 20*
COc1cccc(C2c3c(-c4ccccc4O)n[nH]c3C(=O)N2Cc2ccco2)c1 (stereo unspecified) | 16 | 0 | 1 | -63 | 5
COc1cccc(NC(=O)CN(C)C(=O)c2cccc(NS(=O)(=O)c3ccc(Br)cc3)c2)c1 | 1 | 0 | 0 | -33 | 2
OC(CN1CCCCC1)Cn1c2ccc(Cl)cc2c2cc(Cl)ccc21 (stereo unspecified) | 5 | 0 | 0 | -1 | 2
COc1ccc(NC(=O)CN(C)C(=O)c2cn(-c3ccccc3)nc2-c2ccc(F)cc2)cc1 | 7 | 0 | 11 | -26 | 7
O=C(O)c1cccc2cccc(-c3c4ccc(=O)c(O)c-4oc4c(O)c(O)ccc34)c12 | -28 | 19* | 7 | 9 | -6
COc1ccc(N/C(N)=N/c2nc(C)cc(C)n2)c(OC)c1 | -1 | 0 | 30* | 1 | -3
SMILES | ADAM10 inh | KLK7 zymogen act | NRP1-CendR mod | HGIII-sPLA2 inh | ADAM17 inh
O=C(Nc1ccccc1C(=O)NCc1ccco1)NC1CCCCC1 | -3 | 0 | 20* | 9 | -1
O=[N+]([O-])c1ccc(Cc2ccc([N+](=O)[O-])cc2)cc1 | -16 | 0 | -3 | 7 | -3
Cc1nc(NCc2ccco2)c2cn[nH]c2n1 | 3 | 0 | 28* | -5 | -3
COc1ccc(-c2csc(NC(CO)c3nc4ccccc4n3CCCO)n2)cc1 (stereo unspecified) | -8 | 1 | 26* | 0 | -6
COc1ccc2cc(S(=O)(=O)c3ccccc3)c(=O)oc2c1 | i | -23 | 2 | 1 | i
NC(=S)NN=Cc1nccc2ccccc12 | -113 | -1 | 11 | 1 | -14
Cc1ccc(-n2c(-c3nn(C)c(C)c3Cl)n[nH]c2=S)cc1 | 4 | 0 | 20* | 8 | 0
O=C1C[C@H](C(=O)Nc2ccc(Cl)cc2)[C@@H](c2ccccc2)O1 | -1 | 0 | · | -12 | 0
COc1ccc(C(=O)NC2CCN(C(=S)Nc3ccccc3C)CC2)cc1 | -3 | 1 | 19* | 9 | -5
COc1ccccc1C(=O)NNC(=S)Nc1ccccc1 | -3 | 0 | -7 | 8 | -2
CCOc1ccc2c3c(c(=O)oc2c1OCC)CCCC3 | -171 | 0 | -8 | 4 | -70
COc1ccc(CCNC(=O)COc2cccc(-n3cnnn3)c2)cc1 | 4 | 0 | 18* | -3 | 5
Nc1ccc2c(O)cc(S(=O)(=O)O)cc2c1 | -141 | -3 | 28* | -11 | -36
O=C(Nc1cccc2c1CCCC2)c1cc(C2CCCCN2C(=O)CCCc2ccccc2)on1 (stereo unspecified) | 10 | 0 | 52* | -9 | 4
Cc1nn(C)cc1C(=O)NNC(=S)Nc1ccccc1 | 6 | 1 | -8 | -1 | -2
Cn1c(CNc2ccccc2F)nc2ccccc21 | 1 | · | · | 2 | -1
Cc1ccc(C(=O)N/N=C/c2c(O)ccc3ccccc23)cn1 | 2 | -7 | -59 | 30* | 5
CCCCS(=O)(=O)N1CCCc2nc(CC)c(CC)cc21 | -9 | 0 | · | 5 | -6
